Shiga toxin inh – A qHTS for Small Molecule Inhibitors of Shiga Toxin; Vero cells, Shiga toxin protein synthesis inhibition reporter; inhibition, % at 38.7 µM; actives 9.2% (n = 290,000); in the data active = inhibition mostly above about 28%, no sharp cut-off; inactive = mostly below about 43%; also: 0% is about no effect
NS1 inh – qHTS Assay for Inhibitors of Influenza NS1 Protein Function. Potency, µM (top dose mostly 46.1 µM), for inactives: at the highest dose activity, positive = more growth. actives 0.4% (n = 270,000); calls by dose curve; also: potency is read from the fitted curve at half-maximal effect; actives are rising curves; nearly all actives have a fitted effect of over 50% in size
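A cell-based growth assay was used: compounds that relieve NS1-induced slow growth of budding yeast raise OD600. Assay medium was yeast nitrogen base with ammonium sulphate and -URA supplement, pH 6.0, with 2% galactose.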
AmpC detergent – qHTS Inhibitors of AmpC Beta-Lactamase (assay with detergent) | AmpC hydrolysis of nitrocefin, absorbance 480 nm, 0.01% Triton | Potency, µM (doses to about 114 µM), for the others: top-dose activity change, negative = inhibition, actives largely listed as inhibitors | actives 0.041% (n = 370,000) | AID 485294, 2010;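 also: potency is read from the fitted curve at half-maximal effect; 0% = no-compound wells and -100% = no-enzyme wells; nearly all actives have a fitted effect of over 25% in size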
Target sequence (P00811 whole entry, looked up): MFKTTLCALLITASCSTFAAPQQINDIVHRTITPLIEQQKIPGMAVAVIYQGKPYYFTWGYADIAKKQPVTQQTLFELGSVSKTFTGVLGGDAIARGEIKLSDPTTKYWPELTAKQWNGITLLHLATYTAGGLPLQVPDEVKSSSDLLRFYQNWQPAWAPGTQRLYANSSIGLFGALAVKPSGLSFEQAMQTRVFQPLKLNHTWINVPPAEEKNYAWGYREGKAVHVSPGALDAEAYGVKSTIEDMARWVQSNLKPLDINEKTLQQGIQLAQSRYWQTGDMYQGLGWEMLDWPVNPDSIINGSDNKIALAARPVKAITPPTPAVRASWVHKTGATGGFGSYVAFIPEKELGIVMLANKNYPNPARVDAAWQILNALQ
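20 mM phosphate pH 7.0 + 0.01% (detergent screen) or 0.0001% Triton X-100; 5.3 nM AmpC reagent; cpd preinc 15 min RT; nitrocefin (800 uM stock) to start; A480 q20 s × 4 min; Activity was normalised to no-enzyme and no-compound control wells.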
Cycloheximide cs – Cycloheximide Counterscreen for Small Molecule Inhibitors of Shiga Toxin. cell reporter, cycloheximide protein synthesis inhibition counterscreen. max response, %. actives 12% (n = 300,000). AID 2314, 2010; in the data active = max response mostly above about 13%, no sharp cut-off; inactive = mostly below about 14%; also: read at 38.3 µM for the half of the compounds with a filed dose; 0% is about no effect
AmpC no deterg – qHTS Inhibitors of AmpC Beta-Lactamase (assay without detergent). P00811. AmpC nitrocefin hydrolysis, absorbance 480 nm, 0.0001% Triton. Potency, µM (series often up to 57.1 µM), inactives show top-dose activity change, negative = inhibition, actives largely listed as inhibitors. actives 0.52% (n = 330,000). AID 485341, 2010;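 also: potency is read from the fitted curve at half-maximal effect; plate controls were no compound for no effect and no enzyme for full effect; nearly all actives have a fitted effect of over 20% in size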
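20 mM phosphate pH 7.0 + 0.01% (detergent screen) or 0.0001% Triton X-100; 5.3 nM AmpC reagent; cpd preinc 15 min RT; nitrocefin (800 uM stock) to start; A480 q20 s × 4 min; Activity was normalised to no-enzyme and no-compound control wells.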
An asterisk follows results filed as active; ? = inconclusive; . = not tested or not shown. The full list was thinned out, with hits kept by preference. Unless noted, calls follow the shape of the dose curve; as a rule, active = well fitted curve in the direction sought with a large enough effect; inconclusive = small, poorly fitted or top-dose-only effect, or another doubt; inactive = no such curve, though single readings can be large; an effect the other way counts as inactive or inconclusive.

SMILES | Shiga toxin inh | NS1 inh | AmpC detergent | Cycloheximide cs | AmpC no deterg
c1ccc2[nH]c(-c3ccncc3)nc2c1 | 68* | -10% | -4% | 19* | -6%
c1ccc(CSc2nnnn2-c2ccc3c(c2)OCCO3)nc1 | 43 | -11% | ? | 21* | -14%
CCc1ccc(C(=O)COC(=O)c2cccnc2Cl)cc1 | 95* | -9% | 0% | 39* | 1%
CC1CCN(C(=O)c2cc3ccccc3c(=O)o2)CC1 | 44* | 11% | ? | 16 | -5%
CCCSc1nc2cc(C)c(C)cc2n1CC(O)CO (stereo unspecified) | 78* | -1% | -3% | 21* | -20%
CC(C)COc1ccc(C(=O)OCCN2CCCCC2)cc1 | 37* | 8% | 3% | 10 | 7%
CCOc1ccc(C2c3c(oc4ccc(C)cc4c3=O)C(=O)N2CCCN2CCOCC2)cc1 (stereo unspecified) | . | . | 1% | . | .
CCOc1ccc2nc(NC(=O)c3ccoc3C)sc2c1 | 42 | -47% | -2% | 24* | -19%
O=C(CSc1ccc(Br)c2cccc(Cl)c12)Nc1ccc(S(=O)(=O)Nc2nccs2)cc1 | -5 | 10% | 2% | -1 | 2.5µM*
O=C(O)c1[nH]c(=O)[nH]c(=O)c1CN1CCCCC1 | . | -4% | . | . | .
O=C(COC(=O)c1cc2ccccc2o1)c1ccccc1 | 117* | -3% | ? | 39* | -38%
O=C(/C=C/N1CCOCC1)c1ccc(-c2ccccc2)cc1 | 50 | -44% | ? | 42* | -46%
Cc1nc(NC(=O)c2ccccc2)sc1-c1csc(Nc2ccc(C(=O)O)cc2)n1 | 2 | 2% | -2% | 10* | -30%
CN1N=C(C(=O)Nc2ccc3c(c2)CCC3)CCC1=O | 76* | . | 1% | 28* | -15%
COC(=O)c1sccc1NC(=S)Nc1ccc(F)cc1 | -11 | 5% | -5% | -4 | -13%
Clc1cccc(-c2nc(-c3ccc(-c4nn[nH]n4)cc3)no2)c1 | . | . | -2% | . | -5%
O=C(CSc1nnc(NC(=O)c2ccco2)s1)Nc1ccccc1F | 11 | 10% | -2% | 1 | -23%
COC(=O)c1sccc1NC(=S)N(C)C1CCCCC1 | 17 | . | 2% | 7 | -19%
Cc1ccc(-c2ccc(CCC(=O)O)n2-c2ccc(O)cc2)cc1 | -17 | 29% | -5% | -4 | -48%
CCOC(=O)/C=C/C(=O)OCC(=O)Nc1ccc(OC)c(Cl)c1 | -2 | -51% | ? | 12* | -6%
O=S(=O)(Nc1cccc(-c2nc3cccnc3s2)c1)c1ccc2c(c1)CCCC2 | 6 | -1% | -1% | 8 | -28%
Cc1[nH]c2ccc(C(=O)Nc3ccncc3)cc2c1C | 50* | 2% | -2% | 23* | -35%
COc1ccc(C2=NN(C(C)=O)C(c3cn(-c4ccccc4)nc3-c3cccs3)C2)cc1 (stereo unspecified) | . | . | 1% | . | .
Cn1c2cc(S(C)=O)sc2c2cnn(Cc3ccccc3F)c(=O)c21 (stereo unspecified) | -3 | . | . | -8 | .
COc1ccccc1CNC(=O)c1ccc2nc(-c3ccccc3)c(-c3ccccc3)nc2c1 | . | . | 5% | . | .
SMILES | Shiga toxin inh | NS1 inh | AmpC detergent | Cycloheximide cs | AmpC no deterg
Cc1c(N/C=C/C(=O)c2cccs2)c(=O)n(-c2ccccc2)n1C | -10 | -10% | -15% | -2 | 36%
COc1ccccc1C(=O)NCCC(=O)NCCc1ccccc1 | -17 | 24% | -3% | -3 | -37%
COc1ccc(Cn2c(SCc3ccc(C(=O)NC(C)c4ccccc4)cc3)nc3cccnc32)cc1 (stereo unspecified) | . | . | -3% | . | .
CC(C)C(=O)Nc1ccc(S(=O)(=O)Nc2ccccn2)cc1 | -14 | 10% | -1% | -3 | -2%
COc1ccc(NC(=O)CCCCC(=O)Nc2ccc(OC)cc2)cc1 | . | 7% | 0% | 1 | -14%
O=C(NC(=S)Nc1ccc2[nH]c(=O)[nH]c2c1)c1ccccc1[N+](=O)[O-] | 48* | -4% | 4% | 46* | -4%
COc1ccccc1N1C(=O)c2ccc(C(=O)Nc3ccccc3O)cc2C1=O | 19 | -4% | 1% | 11* | -5%
COc1ccc(N2CCN(C(CNC(=O)C(=O)NCc3ccc(C)cc3)c3cccnc3)CC2)cc1 (stereo unspecified) | . | . | 8% | . | .
COc1cccc(C(=O)C2CN(C)CC2c2ccc(Cl)cc2)c1 (stereo unspecified) | -6 | 2% | 5% | -5 | 29%
COc1ccccc1OCCCOc1cccc(/C=C2\SC(=O)NC2=O)c1 | . | -6% | -18% | 4 | -38%
O=C(Oc1cccc(-c2cnc3ccccc3n2)c1)c1ccco1 | 49 | -4% | ? | 45* | -5%
Cc1ccc(S(=O)(=O)Nc2ccc3nc(C)sc3c2)cc1 | 17 | -6% | -14% | 0 | -52%
Cc1ccc(C)c(NC(=S)c2nc3ccccc3s2)c1 | 42* | 2% | -16% | 26* | -19%
CCCc1ccc(OC(=O)c2ccc(O)cc2Cl)cc1 | 96* | . | 2% | 40* | ?
S=C(NCCCn1ccnc1)NC1CCCCC1 | -11 | 2% | 3% | -6 | -22%
Cc1ccc(Cl)cc1NS(=O)(=O)c1ccc2c(c1)NC(=O)CCS2 | . | . | 0% | . | .
Cc1ccnc(NC(=O)Nc2cccc(F)c2)c1 | 73* | -10% | -7% | 41* | -15%
Nc1nnc(-c2ccc(Cl)cc2)o1 | 36 | -6% | -1% | 7 | 0%
CCOC(=O)N1CCN(C(=O)c2cc3c(=O)n(C)c4ccccc4c3n2C)CC1 | -16 | -7% | ? | -4 | -16%
COc1ccc(N/C(C)=C/C(=O)c2ccccc2)cc1 | 164* | -11% | 3% | 64* | -37%
Cc1cc(N/C=C/C(=O)c2cccs2)ccc1F | 97* | . | ? | 29* | -34%
N#Cc1ccccc1NC(=O)COc1ccc2c(c1)OCO2 | 93* | -1% | -10% | 47* | -36%
CCN(CC)CC(O)Cn1c(-c2cccc(Cl)c2)nc2cc(C)c(C)cc21 (stereo unspecified) | 45* | -6% | -9% | 24* | -19%
CC(=O)c1ccc(NC(=O)COC(=O)c2ccccc2Nc2ccccc2)cc1 | 11 | 4% | 0% | 10 | -22%
CCc1ccc(NC(=O)c2ccc3[nH]c(C)c(C)c3c2)cc1 | . | . | -1% | . | .
SMILES | Shiga toxin inh | NS1 inh | AmpC detergent | Cycloheximide cs | AmpC no deterg
Cn1c(SCc2ccc(F)cc2)nc2ccc(C(=O)NCc3cccc(Cl)c3)cc21 | . | . | -7% | . | .
O=C(c1cc2ccccn2n1)N1CCCC1 | -4 | -6% | ? | -5 | -11%
Fc1ccc(Oc2nc(-c3ccccn3)nc3ccccc23)cc1 | 67* | -53% | 6% | 51* | 32%
O=C(Nc1nnc(-c2ccco2)o1)c1cccc(N2C(=O)CCC2=O)c1 | 99* | . | 7% | 22 | 96%
CCOC(=O)/C(C#N)=C1\CCCN1CC(N)=S | 7 | 1% | 9% | 3 | -7%
Cc1nc(Cl)c2c(n1)NC1=C(O2)C(=O)CCC1 | 19 | 9% | -4% | 21* | -12%
CCOc1ccccc1NC(=O)Nc1ccsc1C(=O)OC | 36* | -36% | 5% | 22* | -31%

Screening results: PubChem, National Center for Advancing Translational Sciences (NCATS)
